According to ChEMBL document CHEMBL1961873, “Compounds: GSK PKIS; Assays: Nanosyn kinase panel” (2012):

Legend:
[1] = target: T1, Muscle, skeletal receptor tyrosine-protein kinase (Homo sapiens) (UniProt O15146); details: at 1 µM;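 also: reported value is the mean percent inhibition of MuSK kinase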
T1 sequence (whole entry): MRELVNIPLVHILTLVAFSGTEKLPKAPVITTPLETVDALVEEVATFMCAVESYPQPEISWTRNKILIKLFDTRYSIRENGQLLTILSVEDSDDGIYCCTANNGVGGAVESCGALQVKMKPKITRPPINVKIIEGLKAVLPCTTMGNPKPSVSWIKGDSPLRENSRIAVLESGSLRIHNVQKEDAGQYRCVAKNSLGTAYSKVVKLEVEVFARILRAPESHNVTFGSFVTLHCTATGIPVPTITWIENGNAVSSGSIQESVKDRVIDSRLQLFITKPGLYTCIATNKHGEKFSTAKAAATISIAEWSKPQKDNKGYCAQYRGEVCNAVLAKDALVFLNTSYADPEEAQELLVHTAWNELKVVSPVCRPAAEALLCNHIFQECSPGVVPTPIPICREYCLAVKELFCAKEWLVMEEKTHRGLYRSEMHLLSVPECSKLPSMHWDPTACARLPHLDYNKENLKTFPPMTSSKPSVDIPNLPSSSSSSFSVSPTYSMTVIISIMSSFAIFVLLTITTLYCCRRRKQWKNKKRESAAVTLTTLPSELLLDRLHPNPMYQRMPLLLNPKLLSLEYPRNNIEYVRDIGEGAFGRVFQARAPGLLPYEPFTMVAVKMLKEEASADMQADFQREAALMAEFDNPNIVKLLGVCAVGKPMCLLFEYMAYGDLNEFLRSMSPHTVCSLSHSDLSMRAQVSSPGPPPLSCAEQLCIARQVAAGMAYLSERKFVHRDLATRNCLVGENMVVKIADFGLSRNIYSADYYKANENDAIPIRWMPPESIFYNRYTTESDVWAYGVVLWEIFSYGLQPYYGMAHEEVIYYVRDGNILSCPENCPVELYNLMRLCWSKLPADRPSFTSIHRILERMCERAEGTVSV

[2] = target: Platelet-derived growth factor receptor alpha (Homo sapiens) (UniProt P16234); details: at 0.1 µM
[3] = target: Platelet-derived growth factor receptor alpha (Homo sapiens) (UniProt P16234); details: at 1 µM
[4] = test system: Platelet-derived growth factor receptor alpha (Homo sapiens), P16234 [D842V]; details: at 0.1 µM
[5] = test system: Platelet-derived growth factor receptor alpha (Homo sapiens), P16234 [D842V]; details: at 1 µM
[6] = test system: Platelet-derived growth factor receptor alpha (Homo sapiens), P16234 [T674I]; details: at 0.1 µM
[7] = test system: Platelet-derived growth factor receptor alpha (Homo sapiens), P16234 [T674I]; details: at 1 µM
[8] = test system: Platelet-derived growth factor receptor alpha (Homo sapiens), P16234 [V561D]; details: at 0.1 µM
[9] = test system: Platelet-derived growth factor receptor alpha (Homo sapiens), P16234 [V561D]; details: at 1 µM
[10] = target: Platelet-derived growth factor receptor beta (Homo sapiens) (UniProt P09619); details: at 0.1 µM
[11] = target: Platelet-derived growth factor receptor beta (Homo sapiens) (UniProt P09619); details: at 1 µM
[12] = target: Tyrosine-protein kinase FRK (Homo sapiens) (UniProt P42685); details: at 0.1 µM
[13] = target: Tyrosine-protein kinase FRK (Homo sapiens) (UniProt P42685); details: at 1 µM
[14] = target: Protein-tyrosine kinase 2-beta (Homo sapiens) (UniProt Q14289); details: at 0.1 µM
[15] = target: Protein-tyrosine kinase 2-beta (Homo sapiens) (UniProt Q14289); details: at 1 µM
[16] = target: Proto-oncogene tyrosine-protein kinase receptor Ret (Homo sapiens) (UniProt P07949); details: at 0.1 µM
[17] = target: Proto-oncogene tyrosine-protein kinase receptor Ret (Homo sapiens) (UniProt P07949); details: at 1 µM
[18] = test system: Proto-oncogene tyrosine-protein kinase receptor Ret (Homo sapiens), P07949 [V804L]; details: at 0.1 µM
[19] = test system: Proto-oncogene tyrosine-protein kinase receptor Ret (Homo sapiens), P07949 [V804L]; details: at 1 µM
[20] = test system: Proto-oncogene tyrosine-protein kinase receptor Ret (Homo sapiens), P07949 [Y791F]; details: at 0.1 µM
Chain of Proto-oncogene tyrosine-protein kinase receptor Ret (Homo sapiens), P07949 [Y791F] (P07949 whole entry Y791F): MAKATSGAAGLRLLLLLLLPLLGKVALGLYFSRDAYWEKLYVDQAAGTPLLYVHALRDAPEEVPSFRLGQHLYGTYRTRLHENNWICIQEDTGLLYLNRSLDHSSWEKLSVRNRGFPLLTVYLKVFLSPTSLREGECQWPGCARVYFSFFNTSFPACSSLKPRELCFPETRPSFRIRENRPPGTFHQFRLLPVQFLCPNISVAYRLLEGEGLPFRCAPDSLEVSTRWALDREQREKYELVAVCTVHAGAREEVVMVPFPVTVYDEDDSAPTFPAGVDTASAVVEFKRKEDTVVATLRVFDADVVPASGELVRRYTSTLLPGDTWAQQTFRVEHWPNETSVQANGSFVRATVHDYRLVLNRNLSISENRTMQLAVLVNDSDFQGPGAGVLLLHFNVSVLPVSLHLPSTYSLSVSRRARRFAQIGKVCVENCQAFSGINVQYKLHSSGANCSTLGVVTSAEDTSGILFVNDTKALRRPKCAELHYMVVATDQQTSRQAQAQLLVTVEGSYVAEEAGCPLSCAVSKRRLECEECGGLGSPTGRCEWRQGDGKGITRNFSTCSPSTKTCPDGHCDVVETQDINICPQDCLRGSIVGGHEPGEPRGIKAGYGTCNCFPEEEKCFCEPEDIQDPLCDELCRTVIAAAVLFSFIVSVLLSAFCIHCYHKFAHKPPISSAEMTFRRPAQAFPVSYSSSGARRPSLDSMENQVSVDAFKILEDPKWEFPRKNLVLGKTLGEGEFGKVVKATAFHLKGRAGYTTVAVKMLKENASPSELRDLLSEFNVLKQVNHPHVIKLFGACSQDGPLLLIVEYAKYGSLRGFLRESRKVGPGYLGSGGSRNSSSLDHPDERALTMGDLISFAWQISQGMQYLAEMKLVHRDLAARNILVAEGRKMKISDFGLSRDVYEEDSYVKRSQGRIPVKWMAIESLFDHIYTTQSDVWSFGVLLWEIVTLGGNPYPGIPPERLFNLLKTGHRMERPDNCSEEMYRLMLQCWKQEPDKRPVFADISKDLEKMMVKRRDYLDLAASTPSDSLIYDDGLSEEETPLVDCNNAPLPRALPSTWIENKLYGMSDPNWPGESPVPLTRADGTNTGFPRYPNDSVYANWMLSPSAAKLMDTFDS

Chain of Protein-tyrosine kinase 2-beta (Homo sapiens) (Q14289 whole entry, looked up): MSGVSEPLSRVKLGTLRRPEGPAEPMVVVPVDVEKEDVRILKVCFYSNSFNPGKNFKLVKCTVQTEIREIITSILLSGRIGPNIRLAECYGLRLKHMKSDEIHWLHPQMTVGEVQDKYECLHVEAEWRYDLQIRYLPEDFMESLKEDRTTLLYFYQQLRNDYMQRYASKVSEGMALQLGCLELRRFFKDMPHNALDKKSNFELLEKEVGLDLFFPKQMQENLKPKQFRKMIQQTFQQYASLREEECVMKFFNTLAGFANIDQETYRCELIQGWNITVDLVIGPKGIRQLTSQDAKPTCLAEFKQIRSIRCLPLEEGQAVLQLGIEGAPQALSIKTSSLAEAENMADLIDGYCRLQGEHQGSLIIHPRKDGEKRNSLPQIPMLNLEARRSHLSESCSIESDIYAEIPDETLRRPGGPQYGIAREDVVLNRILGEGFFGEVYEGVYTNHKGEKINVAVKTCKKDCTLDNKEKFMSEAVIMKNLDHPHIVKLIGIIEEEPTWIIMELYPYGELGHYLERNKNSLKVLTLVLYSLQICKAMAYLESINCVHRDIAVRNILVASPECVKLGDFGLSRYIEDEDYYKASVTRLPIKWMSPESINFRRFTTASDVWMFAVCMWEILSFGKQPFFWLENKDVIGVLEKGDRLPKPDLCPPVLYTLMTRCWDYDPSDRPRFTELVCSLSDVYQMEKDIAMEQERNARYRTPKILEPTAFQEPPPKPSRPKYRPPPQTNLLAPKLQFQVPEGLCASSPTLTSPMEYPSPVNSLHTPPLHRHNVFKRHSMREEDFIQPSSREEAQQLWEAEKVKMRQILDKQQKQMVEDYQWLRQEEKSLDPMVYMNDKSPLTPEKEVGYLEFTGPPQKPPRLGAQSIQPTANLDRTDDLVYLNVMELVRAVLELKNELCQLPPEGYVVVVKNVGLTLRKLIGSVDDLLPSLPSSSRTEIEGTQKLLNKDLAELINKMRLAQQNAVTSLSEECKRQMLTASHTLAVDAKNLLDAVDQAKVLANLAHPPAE
Chain of Proto-oncogene tyrosine-protein kinase receptor Ret (Homo sapiens), P07949 [V804L] (P07949 whole entry V804L): as the sequence (P07949 whole entry Y791F) above, with F791Y, V804L counted along it
Chain of Platelet-derived growth factor receptor beta (Homo sapiens) (P09619 whole entry): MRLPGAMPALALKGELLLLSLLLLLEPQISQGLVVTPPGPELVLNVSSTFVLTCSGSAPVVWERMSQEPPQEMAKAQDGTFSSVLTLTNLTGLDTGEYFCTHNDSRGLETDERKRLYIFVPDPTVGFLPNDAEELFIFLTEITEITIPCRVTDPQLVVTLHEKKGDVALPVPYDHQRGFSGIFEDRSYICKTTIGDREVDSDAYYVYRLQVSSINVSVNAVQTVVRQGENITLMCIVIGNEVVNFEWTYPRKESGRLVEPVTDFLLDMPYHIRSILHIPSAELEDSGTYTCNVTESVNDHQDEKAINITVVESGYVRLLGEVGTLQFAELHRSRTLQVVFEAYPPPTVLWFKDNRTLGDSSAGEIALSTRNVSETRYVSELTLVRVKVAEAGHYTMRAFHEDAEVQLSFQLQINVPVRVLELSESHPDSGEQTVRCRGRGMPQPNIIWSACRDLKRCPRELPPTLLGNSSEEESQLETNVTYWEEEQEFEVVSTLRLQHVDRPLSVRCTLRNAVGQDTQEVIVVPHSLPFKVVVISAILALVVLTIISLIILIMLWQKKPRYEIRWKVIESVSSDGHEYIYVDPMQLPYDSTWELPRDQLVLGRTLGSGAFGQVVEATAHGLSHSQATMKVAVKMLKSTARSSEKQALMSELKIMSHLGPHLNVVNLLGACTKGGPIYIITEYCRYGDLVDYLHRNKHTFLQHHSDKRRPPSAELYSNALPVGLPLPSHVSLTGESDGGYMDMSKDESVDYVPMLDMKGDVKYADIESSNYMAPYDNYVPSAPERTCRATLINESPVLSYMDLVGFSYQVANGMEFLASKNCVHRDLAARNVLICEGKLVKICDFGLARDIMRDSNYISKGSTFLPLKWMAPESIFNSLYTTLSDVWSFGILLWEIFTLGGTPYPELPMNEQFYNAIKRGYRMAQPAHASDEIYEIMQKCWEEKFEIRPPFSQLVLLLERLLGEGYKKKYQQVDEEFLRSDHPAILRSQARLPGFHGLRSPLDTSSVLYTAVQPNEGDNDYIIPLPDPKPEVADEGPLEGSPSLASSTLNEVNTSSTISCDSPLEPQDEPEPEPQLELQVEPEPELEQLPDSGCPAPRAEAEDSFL
Chain of Tyrosine-protein kinase FRK (Homo sapiens) (P42685 whole entry): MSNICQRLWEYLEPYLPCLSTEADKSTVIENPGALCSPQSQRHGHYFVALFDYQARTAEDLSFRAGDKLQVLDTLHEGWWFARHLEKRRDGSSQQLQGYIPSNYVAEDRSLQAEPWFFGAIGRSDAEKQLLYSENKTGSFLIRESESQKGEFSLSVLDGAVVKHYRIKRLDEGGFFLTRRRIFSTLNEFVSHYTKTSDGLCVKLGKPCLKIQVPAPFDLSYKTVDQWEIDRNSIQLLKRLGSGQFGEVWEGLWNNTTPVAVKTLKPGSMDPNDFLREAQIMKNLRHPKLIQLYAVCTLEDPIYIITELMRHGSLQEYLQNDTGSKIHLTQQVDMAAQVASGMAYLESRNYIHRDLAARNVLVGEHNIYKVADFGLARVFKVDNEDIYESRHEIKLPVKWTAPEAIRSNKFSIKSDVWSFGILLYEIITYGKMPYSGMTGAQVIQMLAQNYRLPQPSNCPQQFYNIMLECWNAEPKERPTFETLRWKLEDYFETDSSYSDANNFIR

Structure (SMILES)	inhibition [1]	inhibition [2]	inhibition [3]	inhibition [4]	inhibition [5]	inhibition [6]	inhibition [7]	inhibition [8]	inhibition [9]	inhibition [10]	inhibition [11]	inhibition [12]	inhibition [13]	inhibition [14]	inhibition [15]	inhibition [16]	inhibition [17]	inhibition [18]	inhibition [19]	inhibition [20]
CCc1nn2ncccc2c1-c1ccnc(NC2CC2)n1	3.55%	4.59%	8.05%	1.28%	5.3%	4.48%	5.6%	3.69%	5.92%	4.03%	13.8%	1.9%	1.77%	-3.19%	2.45%	3.64%	2.46%	3.6%	2.94%	5.5%
CN(C)CCOc1ccc(-c2nc(-c3ccncc3)c(-c3ccc4c(c3)CC/C4=N\O)[nH]2)cc1	3.72%	8.1%	15.9%	0.79%	3.47%	3.47%	8.38%	2.97%	5.35%	4.84%	15.7%	2.18%	1.99%	5.76%	10.5%	5.96%	7.06%	3.07%	6.45%	2.28%
COc1cccc(-n2ncc3c(N/N=C/c4ccc(F)cc4)ncnc32)c1	9.49%	15.8%	42.1%	9.48%	45.4%	9.07%	29.6%	8.4%	37.1%	12.8%	45.3%	4.95%	1.58%	8.88%	13.6%	5.24%	14.9%	2.47%	7.65%	1.26%
CCN1CCC(CC(=O)Nc2n[nH]c3nnc(-c4cccc(F)c4F)cc23)CC1	-2.42%	5.32%	10.4%	4.75%	2.84%	3.48%	4.83%	2.85%	3.83%	-0.56%	5.87%	0.59%	-2.06%	2.01%	2.8%	3.04%	1.36%	3.31%	3.73%	4.22%
Cc1cccc(Nc2ncc(-c3ccccc3)o2)c1	5.58%	7.16%	29.9%	1.63%	5.43%	7.94%	50.3%	22.5%	48.7%	7.93%	37.2%	-0.04%	3.76%	-0.77%	4.02%	1.88%	7.33%	0.92%	4.53%	2.77%
CCCN1CCC(c2ccc(Nc3nc(Nc4cc(F)ccc4C(N)=O)c4cc[nH]c4n3)c(OC)c2)CC1	15%	8.78%	46.5%	6.28%	43.8%	4.13%	9.42%	8.22%	36.4%	10.4%	54.5%	4.23%	19.3%	94.9%	96.8%	9.07%	28.1%	9.84%	51.4%	10%
CCn1cc(-c2ccnc3[nH]ccc23)c(-c2cccc(NC(=O)Nc3ccc(OCc4ccccc4)cc3)c2)n1	-5.2%	1.29%	7.03%	1.41%	2.72%	0.5%	1.13%	-0.44%	1.14%	2.04%	3.09%	1.32%	1.39%	3.44%	3.88%	0.08%	0.88%	0.99%	0.01%	2.29%
CS(=O)(=O)CCNCc1ccc(-c2ccc3ncnc(Nc4ccc(OCc5ccccc5)c(C(F)(F)F)c4)c3c2)o1	-0.25%	6.22%	7.17%	2.98%	2.15%	3.58%	5.04%	3.38%	1.15%	1.55%	2%	3.35%	2.29%	8.29%	7.02%	5.03%	2.3%	3.65%	4.42%	6.07%
c1ccc(COc2ccc(Nc3ncnc4ccc(-c5ccco5)cc34)cc2)cc1	1.01%	3.81%	6.96%	2.63%	3.21%	2.49%	3.6%	2.39%	2.43%	-0.23%	0.57%	-0.18%	0.89%	-2.12%	1.9%	1.71%	2.96%	1.93%	2.59%	1.88%
N#Cc1c(NC(=O)c2ccc(F)cc2)sc2c1CCCC2	2.55%	5.56%	7.32%	1.23%	1%	3.5%	3.1%	0.92%	3.17%	1.37%	5.64%	0.6%	1.01%	1%	1.23%	0.59%	-0.03%	1.83%	2.29%	1.07%
COc1ccc(-c2nn3ncccc3c2-c2ccnc(Nc3ccc4c(c3)OCCO4)n2)cc1	-1.95%	6.34%	29.6%	0.81%	11.7%	4.01%	15.3%	6.6%	39.6%	4.03%	20.6%	0.87%	3.44%	-3.39%	10.2%	8.94%	47.3%	3.01%	3.4%	11.7%
[O-][S+]1CCN(Cc2ccc(-c3ccc4ncnc(Nc5ccc(OCc6cccc(F)c6)c(Cl)c5)c4c3)o2)CC1	2.81%	7.43%	13.2%	4.45%	6.91%	4%	6.97%	3.95%	8.29%	4.69%	8%	4.01%	4.89%	4.76%	11.7%	3.9%	8.36%	7.71%	16.5%	6.06%
Fc1cccc(COc2ccc(Nc3ncnc4sc(-c5ccco5)cc34)cc2Cl)c1	3.44%	13.5%	19.9%	3%	2.87%	6.38%	15.5%	6.49%	4.1%	7.85%	15%	4.23%	3.25%	6.41%	5.02%	3.58%	5.02%	5.96%	11.1%	8.01%
COc1cc2ncn(-c3cc(OCc4ccccc4C(F)(F)F)c(C(=O)N(C)C)s3)c2cc1OC	2.19%	11%	39.9%	4.06%	23.9%	2.17%	1.13%	5.15%	26.5%	6.2%	34.4%	0.68%	-0.25%	-0.29%	-5.44%	3.06%	22.1%	0.43%	7.17%	1.87%
COc1cc(/C=N/Nc2ncnc3[nH]ncc23)ccc1O	22.6%	27.3%	72.4%	28.4%	80.8%	3.77%	16.5%	25%	76.3%	21.9%	67%	2.72%	3.55%	11.4%	29.7%	59%	83.4%	17.8%	68.6%	56.7%
Fc1ccc(-c2nn3ccccc3c2-c2ccncc2)cc1	3.5%	1.93%	5.44%	1.99%	5.38%	3.28%	1.29%	1.28%	5.89%	0.58%	12.7%	0.42%	1.58%	3.99%	4.06%	1.59%	5.12%	0.36%	1.74%	4.32%
CCCN(CCS(C)(=O)=O)Cc1ccc(-c2ccc3ncnc(Nc4ccc(OCc5cccc(F)c5)c(Cl)c4)c3c2)o1	2.34%	7.21%	16.2%	3.62%	5.72%	4.68%	4.67%	2.84%	7.4%	3.14%	8.69%	0.49%	2.46%	3.28%	-1.09%	4.68%	7.59%	1.01%	5.01%	2.4%
COc1cc(N2CCN(C(C)C)CC2)ccc1Nc1nc(Nc2ccc(F)cc2C(N)=O)c2cc[nH]c2n1	13.2%	3.76%	31.1%	1.57%	21.6%	1.91%	5.04%	1.82%	21.8%	5.8%	26.9%	2.93%	12.7%	95.5%	97.8%	-3.34%	9.44%	8.15%	43.8%	4.48%
CCn1c(-c2nonc2N)nc2c(C#CC(C)(C)O)ncc(OC3CCNCC3)c21	5.05%	4.05%	19.5%	5.06%	33.8%	4.95%	28.3%	2.59%	17%	5.33%	41.1%	0.94%	2.25%	6.98%	45.3%	4.43%	10.3%	1.1%	4.05%	1.51%
CNC(=O)c1cncc(/C=C/c2ccccc2Cl)c1	8.03%	7.6%	19.1%	-1.08%	4.93%	2.9%	2.13%	4.99%	23.1%	7.75%	20%	0.04%	0.05%	-1.7%	-0.21%	4.56%	7.64%	0.9%	10%	0.47%
O=S(=O)(CCNCc1ccc(-c2ccc3ncnc(Nc4ccc(OCc5cccc(F)c5)c(Cl)c4)c3c2)o1)c1ccccc1	5.15%	11.9%	19%	3.35%	6.47%	7.8%	12.8%	3.09%	8.1%	5.51%	12.2%	4.29%	3.5%	5.1%	12.9%	6.34%	3.04%	7.31%	9.24%	10.8%
c1ccc(-c2nc3n(c2-c2ccc4c(c2)OCO4)CCC3)nc1	2.2%	3.23%	7.15%	3.87%	2.04%	2.77%	2.15%	2.48%	2.33%	3.66%	4.62%	0.91%	0.2%	5.1%	6.96%	2.81%	4.44%	1.37%	1.16%	2.63%
Nc1nc(-c2cccc(Cl)c2)c(-c2ccc3ncccc3n2)s1	2.14%	8.04%	28.3%	8.3%	40.8%	5.77%	9.67%	9.61%	26.7%	5.64%	15%	3.21%	3.32%	10.4%	14.5%	4.79%	5.99%	8.87%	14.1%	3.93%
NC(=O)c1sc(-n2cnc3ccc(C(F)(F)F)cc32)cc1OCc1ccccc1Br	2.38%	4.59%	11%	1.61%	5.02%	5.32%	5.62%	3.53%	4.84%	-1.07%	7.98%	2.51%	2.35%	9.64%	12.8%	1.18%	4.33%	2.41%	3.36%	3.67%
CC(=O)NCc1cccc(C#Cc2cncnc2Nc2ccc(OCc3cccc(F)c3)c(Cl)c2)c1	3.72%	0.56%	6.14%	1.48%	1.63%	2.23%	3.66%	5.19%	2.8%	0.9%	6.15%	1.61%	1.03%	3.96%	0.92%	3.99%	20.2%	2.58%	6.73%	1.6%
Cc1ccc2c(-c3ccnc(Nc4ccccc4)n3)c(-c3ccc(F)cc3)nn2n1	4.61%	14.8%	47.9%	8.2%	46.6%	4.09%	4.32%	11.6%	59.1%	22.5%	68.1%	3.09%	14.2%	15.2%	47.5%	14.8%	46.6%	1.27%	0.44%	14.7%
